Results filed as inconclusive are left out. Active and inactive are the calls of the source. Calls come from the whole dose curve; as a rule, active = well fitted activation curve with a large enough effect; inconclusive = small, poorly fitted or top-dose-only effect; inactive = flat fitted curve, though single readings scatter.
Test: Cellular Toxicity (caspase-3) Jurkat (AID 655);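 note: cells exposed to compound for 16 h at 37 °C before reading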
Conditions: Jurkat caspase-3 activation, luminescence; caspase-3 activation: at 92.2 µM (top of the series), DMSO = 0%, tamoxifen = 100%
Text: NIH Chemical Genomics Center [NCGC]
NIH Molecular Libraries Screening Centers Network [MLSCN]
National Institutes of Environmental Health Sciences [NIEHS]
National Toxicology Program [NTP]
We have developed a 1536-well cell-based assay for quantitative high throughput screening (qHTS) against a number of cell lines to determine in vitro caspase 3/7 of small molecules. This particular assay uses the Jurkat cell line which is derived from human T cell leukemia.
NCGC Assay Protocol Summary:
The Caspase-Glo 3/7 assay (Promega) is a homogeneous method to measure caspase-3 and caspase-7 activities in cultured cells. The quantitation of caspase 3/7 activity is based on the cleavage of a peptide-aminoluciferin substrate. After caspase cleaves the substrate the free aminoluciferin is liberated and serves as the substrate of luciferase, which generates the light. The luminescent signal is proportional to amount of caspase 3/7 activity present.
Using the Caspase-Glo 3/7 assay, the amount of caspase 3/7 activity was measured in the Jurkat cell line with complete culture medium following compound treatment for 16 hours. The assay was performed in opaque white 1536-well plates. In the screen, tamoxifen and doxorubicin were used as positive controls. Library compounds were measured for their ability to cause the activation of caspase 3/7 in the cell line, as reflected by an increase in luminescence signal, in a concentration-dependent manner. Data were normalized to the controls for basal activity (DMSO only) and 100% stimulation (100 uM tamoxifen). AC50 values were determined from concentration-response data modeled with the standard Hill equation.
qHTS protocol for caspase 3/7 assay in Jurkat cells
[Step] [Parameter] [Value] [Description]
1. Reagent; 5 uL; 5000 Jurkat cells/well
3. Controls; 23 nL; Tamoxifen 0.23 uM to 100 uM & Doxorubicin 7.0 pM to 100 uM
4. Time; 16 hr; 37 °C incubation
5. Reagent; 5 uL; Caspase-Glo 3/7 reagent
6. Time; 20 min; Room Temperature
7. Detection; Luminescence; Viewlux plate reader
Keywords: caspase 3/7, apoptosis, Jurkat cell line, luminescence, NTPHTS, NTPHTS_NCGC, NIEHS, EPA, DSSTox, MLSMR, MLSCN, NIH Roadmap, qHTS, NCGC
In the case of `C[C@@H]1CC2(OC[C@]3(C)O[C@H]23)O[C@H]2C[C@@]3(C)[C@@H]4CC[C@H]5C(C)(C)C(O[C@@H]6OC[C@@H](O)[C@H](O)[C@H]6O)CC[C@@]56C[C@@]46CC[C@]3(C)[C@@H]12` (stereo not given in full), the caspase-3 activation is reported as 2.9% (inactive).
For `CCC(O)C(C)(C)C` (stereo not given), the caspase-3 activation was 2.09% (inactive).
In the case of `c1ccc2c(c1)ccc1ncccc12`, the caspase-3 activation is reported as 3.47% (inactive).
In the case of `CC/C=C/C#N`, the caspase-3 activation is reported as -0.0351% (inactive).
For `CC=O`, the caspase-3 activation was -1.03% (inactive).
With `[O-]/[N+](=N\O)c1ccccc1` the caspase-3 activation was -1.18% (inactive).
With `CCCCCCC(=O)O` the caspase-3 activation was 0.927% (inactive).
With `O=C(O)/C=C/C(=O)O` the caspase-3 activation was 1.23% (inactive).
With `CCN(Cc1ccccc1)c1ccccc1` the caspase-3 activation was 1.93% (inactive).
With `c1ccc2n[nH]nc2c1` the caspase-3 activation was 1.47% (inactive).
With `COC(=O)CC#N` the caspase-3 activation was 1.32% (inactive).
For `CC=C(Cl)Cl`, the caspase-3 activation was -0.538% (inactive).
In the case of `CCCCC(C=O)CC` (stereo not given), the caspase-3 activation is reported as -0.967% (inactive).
With `O=C1NC(=O)c2cc([N+](=O)[O-])ccc21` the caspase-3 activation was 0.91% (inactive).
With `COc1ccccc1[N+](=O)[O-]` the caspase-3 activation was 10.8% (inactive).
In the case of `OCCO`, the caspase-3 activation is reported as 1.1% (inactive).
With `C=CCn1c(=O)n(CC=C)c(=O)n(CC=C)c1=O` the caspase-3 activation was -0.997% (inactive).
In the case of `CCCCC(CC)CO` (stereo not given), the caspase-3 activation is reported as 0.69% (inactive).
In the case of `O=C(O)c1cc(Cl)cc(Cl)c1`, the caspase-3 activation is reported as -1.52% (inactive).
In the case of `CSCCC=O`, the caspase-3 activation is reported as -1.33% (inactive).
With `C=C(C)C1CC=C(C)C(OC(C)=O)C1` (stereo not given) the caspase-3 activation was 0.979% (inactive).
With `O=C(O)CNC(=O)c1ccc(CO)o1` the caspase-3 activation was -2.47% (inactive).
For `Cc1ccc2nc(-c3ccc(N)cc3)sc2c1S(=O)(=O)O`, the caspase-3 activation was -10.6% (inactive).
With `COC(=O)CCC(=O)OC` the caspase-3 activation was 1.38% (inactive).
With `CC(=O)OCCC(C)C` the caspase-3 activation was 0.836% (inactive).
In the case of `O=C1OC(=O)c2c(Br)c(Br)c(Br)c(Br)c21`, the caspase-3 activation is reported as -0.0657% (inactive).
In the case of `O=C(Cl)c1ccccc1[N+](=O)[O-]`, the caspase-3 activation is reported as 0.685% (inactive).
With `C[C@@H]1CC2(OC3C[C@@]4(C)C5=CC[C@H]6C(C)(C)C(O[C@@H]7OC[C@@H](O)[C@H](O)[C@H]7O)CC[C@@]67C[C@@]57CC[C@]4(C)C31)OC(O)C1(C)OC21` (stereo not given in full) the caspase-3 activation was 2.56% (inactive).
For `CNc1ccccc1`, the caspase-3 activation was 1.08% (inactive).
For `O=C(O)c1cccc(Cl)c1Cl`, the caspase-3 activation was 0.107% (inactive).
In the case of `CC(=O)Nc1ccc(C)cc1`, the caspase-3 activation is reported as 1.97% (inactive).
With `CC(=O)Nc1ccccc1C` the caspase-3 activation was 1.08% (inactive).
In the case of `Cc1ccc(C)o1`, the caspase-3 activation is reported as 1.7% (inactive).
In the case of `CC(C)(C)OC=O`, the caspase-3 activation is reported as -1.27% (inactive).
With `O=[N+]([O-])c1ccc(Cl)cc1Cl` the caspase-3 activation was 1.63% (inactive).
In the case of `C[C@@H]1O[C@@H](O[C@@H]2[C@@H](O)[C@H](OCCc3ccc(O)c(O)c3)O[C@H](CO[C@@H]3O[C@H](CO)[C@@H](O)[C@H](O)[C@H]3O)[C@H]2OC(=O)/C=C/c2ccc(O)c(O)c2)[C@H](O)[C@H](O)[C@H]1O`, the caspase-3 activation is reported as -3.29% (inactive).
In the case of `Nc1nc(-c2ccccc2)cs1`, the caspase-3 activation is reported as -3.96% (inactive).
For `COc1cccc(N)c1`, the caspase-3 activation was 2.35% (inactive).
For `CCNc1ccccc1`, the caspase-3 activation was 0.137% (inactive).
In the case of `CCOc1cc(OCC)c(C(C)=O)cc1OCC`, the caspase-3 activation is reported as -0.274% (inactive).

Source: PubChem BioAssay (NCATS)
